From PubChem
TDP1 cell CPT = growth inhibition of DT40 Tdp1-/-;hTDP1 cells with camptothecin (screen for TDP1 inhibitors); chicken DT40 Tdp1-/-;hTDP1 cells + 20 nM CPT, ATP luminescence, 48 h; Potency, µM (highest dose often 46.2 µM), usual class: inhibitors; 420,000 tested, 12% active; also: nearly all actives have a fitted effect of over 55% in size
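Chicken DT40 Tdp1-/- cells stably complemented with human TDP1 were seeded at 400 cells/well in medium containing 20 nM camptothecin, exposed to pin-transferred compounds, and grown at 37 °C for at least 48 hr. Viability was read as ATP luminescence.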
HepG2 viability = HepG2 cytotoxicity, counter-screen for TGF-b inhibitors | Potency, µM (highest dose often 46.1 µM), most hits filed as cytotoxic | HepG2 CAGA-GFP viability, ATP luminescence, 18 h | 410,000 tested, 0.76% active
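CellTiter-Glo luminescence gave cytotoxicity after 18 hours at 37 degrees C. The cells were HepG2 CAGA-GFP in 1% FBS DMEM, stimulated with 500 pg/mL TGF-beta after compound addition. %Activity was normalised to no-cell wells (complete cell-killing) and DMSO (no toxicity), and curves were fitted and classified.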
TGFb SMAD3 inh = inhibitors of TGF-b signaling; AID 588855; 410,000 tested, 1.2% active; Potency, µM (titrated, usually from 46.1 µM), actives largely listed as inhibitors; HepG2 CAGA-GFP TGF-b/SMAD3 reporter, GFP fluorescence, 18 h; TGF-beta stimulated, 500 pg/mL final; also: nearly all actives have a fitted effect of over 65% in size
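Inhibition of TGF-beta-driven CAGA-GFP reporter expression in HEPG2 cells is measured by cellular GFP fluorescence after 18 h stimulation with 500 pg/mL recombinant TGF-beta in 1% FBS medium at 37 degrees C.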
IL1B secr inh = inhibitors of inflammasome signaling (IL-1 beta secretion) | THP-1 LPS/ATP IL-1B secretion, AlphaLISA, 16 h; stronger effect = lower value | activity change, % at 57.5 µM | 360,000 tested, 4.7% active | AID 743279; in the data active = activity change below about -50%; inconclusive = mostly about -30% to -49%
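THP-1 cells pretreated 1 hr with compounds (up to 57.5 uM final), then stimulated with LPS (250 ng/mL final) plus ATP (1.25 mM final); secreted IL-1B measured by AlphaLISA after 16 hr, decreased signal indicating inhibition.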
DT40 TDP1 no CPT = qHTS for Inhibitors of human tyrosyl-DNA phosphodiesterase 1 (TDP1): qHTS in cells in absence of CPT. DT40 Tdp1-/- hTDP1 cells, no CPT, ATP luminescence, 48 h. 420,000 tested, 15% active. Potency, µM (top dose mostly 46.2 µM), hits mostly inhibitors. AID 686978, 2013; also: nearly all actives have a fitted effect of over 55% in size
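Cells were dispensed at 400 per well, compounds added by pin tool, plates incubated ≥48 hr at 37 °C, then CellTiter-Glo added for 30 min at room temperature before luminescence reading. Line: DT40 Tdp1-/- complemented with hTDP1; camptothecin omitted.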
S-ASM inh = blocks human secretory acid sphingomyelinase | placental ASM, HMU-PC fluorogenic substrate, 60 min | P17405 | AID 504937 | Potency, µM (series often up to 57.5 µM), hits mostly inhibitors | 340,000 tested, 0.006% active
Target sequence (P17405 47-631 limits assumed): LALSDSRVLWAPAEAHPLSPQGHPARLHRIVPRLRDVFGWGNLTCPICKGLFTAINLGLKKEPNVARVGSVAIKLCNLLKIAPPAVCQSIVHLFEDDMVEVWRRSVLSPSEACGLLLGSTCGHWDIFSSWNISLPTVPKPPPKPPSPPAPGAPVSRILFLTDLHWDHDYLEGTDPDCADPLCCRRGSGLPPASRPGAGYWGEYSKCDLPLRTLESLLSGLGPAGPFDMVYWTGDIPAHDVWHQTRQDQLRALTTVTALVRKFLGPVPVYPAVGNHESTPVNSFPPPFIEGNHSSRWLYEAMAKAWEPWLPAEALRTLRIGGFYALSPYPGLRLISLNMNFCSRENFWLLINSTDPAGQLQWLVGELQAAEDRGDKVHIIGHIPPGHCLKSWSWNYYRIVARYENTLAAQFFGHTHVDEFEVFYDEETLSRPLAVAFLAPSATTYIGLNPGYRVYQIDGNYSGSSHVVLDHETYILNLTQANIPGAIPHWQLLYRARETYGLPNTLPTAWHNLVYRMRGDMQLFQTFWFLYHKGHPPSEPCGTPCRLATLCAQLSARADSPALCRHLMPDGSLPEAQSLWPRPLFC
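Fluorogenic HMU-PC substrate (9 uM final) is turned over by placental ASM in 60 min at 37 C after a 10 min compound preincubation. Reaction ended by alkaline stop (pH 10), with fluorescence read at 386/447 nm.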
Numbers stand for hits; - = inactive; ? = inconclusive; . = not tested or not shown; [ ] = another dose, or the depositor's remark. The list is not random: actives were taken first. Their share in the collection is about 19%. Unless noted, calls follow the shape of the dose curve; as a rule, active = well fitted curve in the direction sought with a large enough effect; inconclusive = small, poorly fitted or top-dose-only effect, or another doubt; inactive = no such curve, though single readings can be large; an effect the other way counts as inactive or inconclusive.

SMILES	TDP1 cell CPT	HepG2 viability	TGFb SMAD3 inh	IL1B secr inh	DT40 TDP1 no CPT	S-ASM inh
Cc1ccccc1OCC(=O)OCc1cc(=O)n2ccsc2n1	-	-	-	.	?	.
Cc1cc(C(=O)Nc2ccon2)ccc1[N+](=O)[O-]	-	-	-	-	-	-
CCCC/C(O)=C1\C(=O)CC(C)(C)CC1=Nc1ccccc1OC	?	-	-	-	?	-
Cc1cc(OC(=O)c2cc(Br)ccc2Cl)c([N+](=O)[O-])c(=O)[nH]1	-	-	-	-	-	-
Cc1ccc(C)c(N2CCN(C(=O)Nc3ccc4c(c3)N(C)C(=O)CS4)CC2)c1	21µM	-	?	-	16µM	-
CCN(CC)CCC(c1ccc(OC)cc1)c1c(O)cc(OC)cc1OC (stereo unspecified)	21µM	-	?	-	?	-
Cc1ccccc1NC(=O)C1CC(Cl)=CCC1C(=O)O (stereo unspecified)	?	-	-	-	13µM	-
O=C(Nc1ccc2c(c1)OCCO2)C(c1ccnc2ccccc12)n1c(=O)c(-c2ccco2)nc2ccccc21 (stereo unspecified)	7.3µM	.	.	-	15µM	.
CCOC(=O)C1(Cc2cccc(OC)c2)CCCN(Cc2nccn2CC)C1 (stereo unspecified)	15µM	-	-	-	13µM	-
CCOc1ccccc1N(CC(=O)NCCSc1ccccc1)S(=O)(=O)c1ccccc1	?	-	?	.	10.3µM	.
CCn1nc(C)c2c(-c3ccccc3)cc(=O)n(C(C)C(=O)NCCC(C)C)c21 (stereo unspecified)	18µM	-	-	.	?	.
CCOC(=O)/C=C1\Nc2ccccc2OC1=O	8.2µM	-	-	-	10µM	-
CC(C)(C)C1CCc2sc(-c3nnc(CCl)o3)cc2C1 (stereo unspecified)	?	-	-	?	?	-
O=C(COc1ccccc1[N+](=O)[O-])Nc1cccc(Cl)c1N1CCOCC1	16.4µM	-	?	-	14.6µM	-
O=C(CSc1nnc(-c2ccncc2)n1-c1ccccc1)NCC1CCCO1 (stereo unspecified)	-	-	-	-	-	-
Cc1ccc2[nH]c(C(=O)N/N=C/c3ccc([N+](=O)[O-])cc3)c(C)c2c1	3.7µM	-	-	-	4.1µM	-
CCCc1cc(=O)[nH]c2nnc(SCC(=O)Nc3cccc(NC(C)=O)c3)n12	?	-	-	-	?	-
COc1cccc(OCCNC(=O)c2cc(OC)c(OC)c(OC)c2)c1	?	-	-	-	13µM	-
CCCCNC(=O)C1(C)CCCCN1C(=O)c1cccc(OC(F)(F)F)c1 (stereo unspecified)	?	-	?	-	?	.
CCN(CC(=O)NCc1ccc(Cl)cc1)C(=O)c1ccc(S(=O)(=O)NCc2ccco2)cc1	?	-	-	-	?	-
CC(C)CCNc1nc(N)c([N+](=O)[O-])c(NCC2CCCO2)n1 (stereo unspecified)	15µM	-	-	-	?	.
COc1cc(C(=O)Nc2ccc(NC(=O)c3ccc(C(C)(C)C)cc3)cc2)cc(OC)c1OC	2.9µM	-	-	.	3.3µM	.
COc1ccc(S(=O)(=O)N2CCC[C@H]2C(=O)N2CCC[C@H]2C(=O)N(C)Cc2ccccc2)cc1C	?	.	.	-	-	.
O=C1CCC([N+](=O)[O-])C(c2cccc([N+](=O)[O-])c2)N1 (stereo unspecified)	-	-	-	-	-	-
COc1ccc(NC(=O)CSc2nc3ccccc3nc2N2CCCCC2)cc1	?	-	-	-	?	-
SMILES	TDP1 cell CPT	HepG2 viability	TGFb SMAD3 inh	IL1B secr inh	DT40 TDP1 no CPT	S-ASM inh
N#CC[C@H](c1ccccc1)N1CCN(Cc2ccccc2)CCC1=O	-	-	-	-	-	-
CC(=O)c1c(C)[nH]c(C(=O)Nc2ccccc2N2CCOCC2)c1C	?	-	-	-	?	-
Cc1ccc(Nc2nc(C)c(CCC(C)C)c(=O)[nH]2)cc1	?	-	-	-	18µM	-
CC(C)(C)OC(=O)C[C@@H]1C/C=C\C[C@H](CC(=O)N(CCO)Cc2ccccc2)C(=O)N[C@H](Cc2ccccc2)COC1=O	?	-	-	-	23µM	-
Cc1cc(Cl)ccc1OCCCC(=O)NNC(=O)c1ccccc1O	?	-	-	-	23µM	-
Cc1oc2ncn(CC(C)C)c(=O)c2c1C(=O)N1CCN(c2ccc(F)cc2)CC1	-	-	?	.	-	.
CCc1ccc(C2CC(c3ccccc3)Nc3nc(N)nn32)cc1 (stereo unspecified)	-	-	-	-	-	-
O=C1CC(SC(=Nc2ccccc2)Nc2ccccc2)C(=O)N1c1ccc(Cl)c(Cl)c1 (stereo unspecified)	?	-	-	?	18µM	-
CCS(=O)(=O)N1CCN(c2ncnc3sc(C)c(C)c23)CC1	-	-	-	-	?	-
CN(C)c1ccc(/C=C2\NC(=O)NC2=O)cc1	-	-	-	.	-	.
COc1cc(NC(C)CCc2ccccc2)cc(OC)c1OC (stereo unspecified)	13µM	-	-	-	10µM	-
CCS(=O)(=O)NC(=O)C1(C)CCN1C(=O)Cc1ccc(Cl)cc1Cl (stereo unspecified)	-	-	-	-	-	.
N#Cc1cccc(S(=O)(=O)N2CCN(c3ccnc4cc(Cl)ccc34)CC2)c1	11.6µM	-	-	-	11.6µM	-
O=c1c(Cl)c(NCC2CCCO2)cnn1C12CC3CC(CC(C3)C1)C2 (stereo unspecified)	-	-	?	-	-	-
COc1ccc(NC(=O)c2cc(-c3ccccc3)on2)cc1	-	-	-	-	-	-
Cc1cccc(N2CCN(C(=O)c3cccn3-c3nnc(N4CCCCC4)s3)CC2)c1C	23µM	-	?	.	23µM	.
CCOc1ccc(NC(=O)CSc2nc(-c3ccccc3)c3cc(OCC)ccc3n2)cc1	14.6µM	-	-	.	?	.
O=C(Nc1ccccc1)C1CCCN(C(=O)c2ccc(Cl)cc2)C1 (stereo unspecified)	?	-	-	-	?	-
Oc1ccc(/C=N/NC(=S)Nc2cccnc2)c(O)c1	?	-	?	-65	8.2µM	-
CCc1ccc(S(=O)(=O)NCCOc2cccc3cccnc23)cc1	?	-	-	-	-	-
N#Cc1ccc(-c2cccs2)nc1SCC(=O)Nc1cccc(C(F)(F)F)c1	?	11.2µM	?	.	20.6µM	.
CCN(C(=O)COC(=O)[C@H](C)N=C1NS(=O)(=O)c2ccccc21)C1CCS(=O)(=O)C1 (stereo partly specified)	-	-	-	-	-	-
